# Screens deposited in PubChem by several laboratories.
# Shown are actives, neighbours in structure and some others; about 4.4% of the full set was active somewhere.
# IL1B NFkB inh – blocks IL-1B driven NFkB nuclear translocation in HUVEC cells | AID 796 | 94,000 tested, 0.43% active | HUVEC IL-1B NFkB p65 nuclear translocation imaging | inhibition, % at 2 µM;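 active = inhibition above about 30% together with a positive call from visual inspection of the well image, limit read from the data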;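 note: nuclear over cytoplasmic p65 intensity ratio measured by imaging; 0% = IL-1B stimulated DMSO wells and 100% = unstimulated DMSO wells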
# Cav3 T inh – blocks human Cav3.2 T-type calcium channel | 100,000 tested, 4% active | O95180 | Cav3.2-expressing cells, Fluo-4 calcium fluorescence FDSS; stronger effect = lower value | B-score at 10 µM;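 active = single-dose well whose peak fluorescence ratio is a statistical outlier from its plate by either plate-standardised score or position-corrected B-score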
# Target sequence (O95180 whole entry, looked up): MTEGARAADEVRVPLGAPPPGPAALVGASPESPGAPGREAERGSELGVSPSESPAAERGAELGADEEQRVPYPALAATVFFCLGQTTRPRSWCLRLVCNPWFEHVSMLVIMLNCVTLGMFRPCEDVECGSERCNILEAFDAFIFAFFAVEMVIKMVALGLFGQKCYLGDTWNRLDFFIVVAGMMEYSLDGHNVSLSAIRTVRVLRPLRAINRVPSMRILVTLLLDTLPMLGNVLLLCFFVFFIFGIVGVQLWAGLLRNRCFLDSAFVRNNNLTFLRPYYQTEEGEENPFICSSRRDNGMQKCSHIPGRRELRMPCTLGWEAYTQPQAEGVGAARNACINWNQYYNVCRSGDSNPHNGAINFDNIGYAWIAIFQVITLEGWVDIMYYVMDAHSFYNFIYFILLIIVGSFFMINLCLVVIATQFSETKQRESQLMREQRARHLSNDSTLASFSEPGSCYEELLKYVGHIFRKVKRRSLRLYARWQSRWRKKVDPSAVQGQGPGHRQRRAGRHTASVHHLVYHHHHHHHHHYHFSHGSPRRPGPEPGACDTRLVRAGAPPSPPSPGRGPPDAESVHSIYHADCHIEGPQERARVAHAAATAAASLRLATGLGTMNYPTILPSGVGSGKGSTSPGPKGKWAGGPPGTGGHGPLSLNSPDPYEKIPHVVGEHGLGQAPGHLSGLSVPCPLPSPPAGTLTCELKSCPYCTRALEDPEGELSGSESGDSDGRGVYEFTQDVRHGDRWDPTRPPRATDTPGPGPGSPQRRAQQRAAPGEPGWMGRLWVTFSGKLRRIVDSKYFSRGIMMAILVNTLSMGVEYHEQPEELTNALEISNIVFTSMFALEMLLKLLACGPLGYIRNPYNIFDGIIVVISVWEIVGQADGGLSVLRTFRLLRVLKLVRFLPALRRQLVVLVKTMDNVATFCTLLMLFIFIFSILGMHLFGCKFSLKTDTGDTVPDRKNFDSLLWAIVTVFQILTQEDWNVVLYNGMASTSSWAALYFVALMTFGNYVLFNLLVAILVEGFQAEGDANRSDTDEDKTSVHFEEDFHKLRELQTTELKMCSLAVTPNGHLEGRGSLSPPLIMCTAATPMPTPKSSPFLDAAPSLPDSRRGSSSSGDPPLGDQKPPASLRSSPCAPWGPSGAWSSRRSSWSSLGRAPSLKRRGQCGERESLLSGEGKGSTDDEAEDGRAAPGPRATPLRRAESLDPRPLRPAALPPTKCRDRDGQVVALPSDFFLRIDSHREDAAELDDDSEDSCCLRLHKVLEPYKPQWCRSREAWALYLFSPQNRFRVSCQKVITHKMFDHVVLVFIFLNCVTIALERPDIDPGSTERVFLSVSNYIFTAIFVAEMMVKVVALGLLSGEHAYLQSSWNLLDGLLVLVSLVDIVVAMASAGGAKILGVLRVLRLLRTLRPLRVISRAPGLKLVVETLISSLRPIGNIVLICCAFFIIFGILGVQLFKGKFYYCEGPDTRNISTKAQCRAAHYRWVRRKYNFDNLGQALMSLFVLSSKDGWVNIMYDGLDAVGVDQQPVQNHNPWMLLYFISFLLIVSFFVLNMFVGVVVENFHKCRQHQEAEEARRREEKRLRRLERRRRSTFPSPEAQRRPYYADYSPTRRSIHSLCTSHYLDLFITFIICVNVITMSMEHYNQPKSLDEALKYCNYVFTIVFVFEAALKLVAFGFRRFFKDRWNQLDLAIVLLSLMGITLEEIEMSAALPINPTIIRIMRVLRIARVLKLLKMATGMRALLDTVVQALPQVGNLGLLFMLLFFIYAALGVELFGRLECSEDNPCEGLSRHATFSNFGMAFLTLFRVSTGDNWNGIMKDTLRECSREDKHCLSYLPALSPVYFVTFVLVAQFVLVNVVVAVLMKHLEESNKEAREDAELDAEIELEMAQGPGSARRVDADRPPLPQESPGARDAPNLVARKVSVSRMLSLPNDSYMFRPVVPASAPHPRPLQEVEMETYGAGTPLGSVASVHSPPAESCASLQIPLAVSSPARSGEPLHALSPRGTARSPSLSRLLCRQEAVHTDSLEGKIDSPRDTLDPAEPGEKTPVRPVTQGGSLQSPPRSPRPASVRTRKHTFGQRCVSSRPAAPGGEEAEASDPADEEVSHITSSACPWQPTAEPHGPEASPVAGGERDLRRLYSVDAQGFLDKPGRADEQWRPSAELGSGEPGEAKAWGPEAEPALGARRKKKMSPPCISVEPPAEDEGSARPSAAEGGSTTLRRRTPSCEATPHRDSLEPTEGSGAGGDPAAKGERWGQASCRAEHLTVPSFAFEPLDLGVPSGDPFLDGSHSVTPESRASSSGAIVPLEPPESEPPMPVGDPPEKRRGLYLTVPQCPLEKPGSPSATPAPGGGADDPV
# HUVEC tox IL1B – HUVEC cytotoxicity counter-screen, IL-1B stimulated; 94,000 tested, 0.41% active; HUVEC cell count loss, Hoechst imaging; cell count reduction, % at 2 µM;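 active = cell count reduction more than 3 SD above the screen-wide mean, cut at about 70% in these data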;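 note: normalized per plate to untreated control cells as the no-loss baseline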
# NFkB transloc pot – enhances IL-1B driven NFkB nuclear translocation; HUVEC IL-1B NFkB p65 nuclear translocation imaging; activation, % at 2 µM; 94,000 tested, 0.3% active;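 active = activation above 40%, about the mean plus 3 SD, also judged a hit on visual image review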;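 note: percent activation is computed from the nuclear over cytoplasmic p65 intensity ratio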
# * hit, by the source's call; · = no result shown.
SMILES,IL1B NFkB inh,Cav3 T inh,HUVEC tox IL1B,NFkB transloc pot
Cc1cc(=O)oc2c3c4c(cc12)OCCN4CCC3,-4,-4.1,-4,5
CCc1ccc(N2CC(C(=O)OCC(=O)NC3CCS(=O)(=O)C3)CC2=O)cc1 (stereo not drawn),24,-0.083,92*,-24
CN(c1ccc([N+](=O)[O-])cc1C(=O)Nc1ccccc1)C1CCCCC1,-2,-3.5,-11,2
O=C1Nc2ccc(Cl)cc2[C@@](C#CC2CC2)(C(F)(F)F)O1,·,-5.2*,·,·
CCc1c(C(=O)N/N=C/c2ccc(C)o2)csc1C,-17,0.056,-32,17
Cc1ccc(-n2nnnc2SCC(=O)Nc2ccccc2N2CCCCC2)cc1C,-2,-4.1*,11,2
COc1cccc(CNC(=O)CSCc2cnn(-c3ccccc3)c2-n2cccc2)c1OC,-9,-6*,-5,9
CC(C)c1nnc(NC(=O)CCC(=O)NCc2cccs2)s1,-2,-0.38,-10,2
Cc1nnc(-c2cnn(C)c2N)n1Cc1cccc(Cl)c1,-4,0.93,-34,4
Cc1ccccc1COCCN1CCN(S(=O)(=O)c2ccccc2)CCC1=O,·,-1.3,·,·
COc1ccc(C(=O)C/C(=C\C(=O)c2ccc(C)cc2)c2ccccc2)cc1,·,-4.2*,·,·
O=C1CC(N(CCc2ccccc2)C(=S)Nc2cc(Cl)ccc2Cl)C(=O)N1c1c(Cl)cccc1Cl (stereo not drawn),4,-2.6*,-41,-4
Cc1cccc(C(C)Nc2ccc([N+](=O)[O-])cn2)c1 (stereo not drawn),0,-4.3*,16,0
CCC(C(=O)N1CCN(c2cccc(Cl)c2)CC1)c1ccccc1 (stereo not drawn),-25,-5.3*,-8,25
Cc1cc(C)cc(SCc2noc(C(=O)NCC3CC3)c2C(=O)NCC2CC2)c1,·,-1.4,·,·
CCCCOC(=O)n1c(SCC(=O)N(CC)CC)nc2ccccc21,-24,-3.1,3,24
O=C(C1=C[C@H](C2CCCCC2)C[C@H](OCc2ccc(CO)cc2)O1)N1CCN(Cc2ccc3c(c2)OCO3)CC1,·,-0.85,·,·
COc1ccc(CN2C(=O)[C@H]3Cc4c([nH]c5ccccc45)C(C)(C)N3C2=O)cc1,·,-2.2,·,·
Cn1cc(SCC(=O)N2CCCc3ccccc32)c2ccccc21,7,-3.8,2,-7
Cc1csc(NC(=O)c2nc(-c3ccccc3)n(-c3ccccc3)n2)n1,·,-2.4,·,·
COc1cc2[nH]c(=O)n(Cc3ccc(C(=O)NC4CCCC4)cc3)c(=O)c2cc1OC,-46,0.23,2,46*
CS(=O)(=O)N1CCN(c2ccccc2NC(=O)c2ccc(Cl)cc2)CC1,-22,-0.77,-18,22
Cc1ccc(OCC(=O)N2CCN(c3nnc(-c4ccccc4)c4ccccc34)CC2)cc1,-3,-9.7*,8,3
COc1cc(Cl)ccc1S(=O)(=O)n1nc(C)cc1C,3,-1.3,-19,-3
Cc1cccc(-c2nnc(SCC#N)n2-c2cccc(Cl)c2)c1,-3,-1.7,-6,3
SMILES,IL1B NFkB inh,Cav3 T inh,HUVEC tox IL1B,NFkB transloc pot
Cc1ccc(N2C(=O)c3ccccc3C2Nc2ccccc2)nc1 (stereo not drawn),8,-0.23,-5,-8
COC(=O)c1ccc(CN2C(=O)NC3(CCCCC3C)C2=O)o1 (stereo not drawn),·,0.62,·,·
Cc1cc(Nc2cc(Cl)nc(Sc3ccc(NC(=O)C4CC4)cc3)n2)n[nH]1,·,0.33,·,·
CCCCNC1C(CC)C(CCC)C(C#N)(C#N)C1(C#N)C#N (stereo not drawn),2,0.042,-67,-2
COCCn1nnnc1C(c1ccccc1OC)N1CCN(c2ccccc2)CC1 (stereo not drawn),-5,-0.1,-8,5
COc1ccc(-n2c(Cc3cccn3C)nnc2SCC(=O)Nc2nccs2)cc1,·,-6*,·,·
Cc1ccccc1CSc1n[nH]c(NS(=O)(=O)c2ccccc2)n1,-15,-0.49,-11,15
N#Cc1nc(COc2ccccc2)oc1N1CCCCCC1,-24,-4*,-7,24
OCc1csc(=Nc2ccccc2)n1-c1ccccc1,5,0.64,15,-5
COCC(C)n1c(C)cc(C(=O)COC(=O)c2c(C)nn(-c3ccccc3)c2C)c1C (stereo not drawn),10,-2.3,-23,-10
COc1ccc(NC(=O)C2CCCN2S(=O)(=O)c2ccc3c(c2)CCC(=O)N3)cc1Cl (stereo not drawn),·,0.57,·,·
COCCN(CC(=O)NCc1ccccc1)C(=O)CCC(=O)Nc1ccccn1,-11,-0.28,5,11
COc1ccc(C(c2nnnn2C2CCCC2)N2CCc3ccccc3C2)cc1OC (stereo not drawn),-23,-4*,4,23
O=C(c1ccc(C#CC2(O)CCCCC2)cc1)N1CCN(C(c2ccccc2)c2ccccc2)CC1,8,-5.1*,12,-8
O=C(NCc1ccco1)c1cnn2c(C(F)(F)F)cc(-c3cccs3)nc12,-1,·,-39,1
O=C(COc1ccc(Br)cc1)N1CCN(c2ccccc2)CC1,-15,-3.3*,-11,15
O=C(O)c1cc(Cl)c2ccccc2c1O,-8,-6.7*,-14,8
c1ccc(Cn2c(CNc3nc4ccccc4n3CCN3CCCCC3)nc3ccccc32)cc1,7,-3.8*,7,-7
Cc1ccc(CC(=O)N2CCN(c3cccc(C(F)(F)F)c3)CC2)cc1,-14,-5.4*,12,14
O=[N+]([O-])c1ccc2c(c1)C(N1CCOCC1)/C(=C/COc1ccc(F)cc1)O2 (stereo not drawn),-7,-7.3*,-18,7
CCn1c(CCNC(=O)c2ccc(Cl)c(Cl)c2)nnc1SCCOc1ccc(OC)cc1,-1,-1.4,-10,1
CCNC(=O)CN(CCc1ccccc1)S(=O)(=O)c1ccc(OC)cc1,6,1.4,6,-6
CCO[C@H]1OC(C(=O)N2CCN(Cc3ccc4c(c3)OCO4)CC2)=C[C@@H](C)[C@@H]1CCCO,·,0.82,·,·
C(=N\c1nccs1)/c1cccnc1,1,1.7,-31,-1
CCN(CC)S(=O)(=O)c1cccc(C(=O)N[C@H](C(=O)OCC(=O)NC(=O)NC)C(C)C)c1,8,0.99,-11,-8
SMILES,IL1B NFkB inh,Cav3 T inh,HUVEC tox IL1B,NFkB transloc pot
O=C(c1cc(-c2ccco2)nn1-c1cccc(Cl)c1)N1CCCCC1,2,-5.9*,6,-2
O=C(CSc1nc2ccccc2o1)Nc1ccccc1N1CCCCCC1,-11,-6.6*,-6,11
CCOC(=O)C(C(=O)OCC)c1cc(Br)c2noc3c2c1C(=O)c1ccccc1-3,-2,-5.5*,0,2
Cc1ccc(OCc2nc(C#N)c(NCc3ccc4c(c3)OCO4)o2)cc1,-16,-6.5*,2,16
Cc1cccc(-n2nnnc2SCc2csc(-c3ccccc3)n2)c1,-19,-3.3*,-21,19
Cc1n[nH]c(C)c1S(=O)(=O)N(CC(=O)N1CCc2ccccc21)c1ccc(C(C)C)cc1,-6,3*,7,6
c1ccc(COn2nnc3ccccc32)c(COn2nnc3ccccc32)c1,4,-4.8*,25,-4
Cc1ccc(S(=O)(=O)Nc2cc(C(=O)Nc3cc(C)cc(C)c3)ccc2Cl)cc1,-6,-5.3*,-3,6
